The results in this text go back to PubChem BioAssay AID2238 (Southern Research Specialized Biocontainment Screening …, 2010).

Molecules are shown by their SMILES. Active and inactive are the calls of the source. How the calls were made is not given here.

The nature of the test: West Nile virus CPE inhibition, SAR follow-up, cell-based, synthesized analogs (AID 2238). The note with it: West Nile virus CPE inhibition in cells; max CPE inhibition: measured here: maximum CPE inhibition observed, at 40 µM, stronger effect = higher value unless noted; series mostly up to 40 µM.

For `Brc1ccc2c(c1)CN1CCCC1=N2`, the max CPE inhibition worked out at 54.9%.

`OC1c2cc(Br)ccc2N=C2CCCN21` (stereo unspecified) registered a max CPE inhibition of 79.7%.

With `CN(C)CCCN1c2ccc([N+](=O)[O-])cc2CCc2cc([N+](=O)[O-])ccc21`, the max CPE inhibition is 80.3% [measured here: maximum CPE inhibition observed, at 20 µM, stronger effect = higher value].

Consider `COc1ccc(-c2csc(N(CCCN(C)C)C(=O)c3ccccc3C)n2)cc1`, for which the max CPE inhibition was 60.8% [measured here: maximum CPE inhibition observed, at 80 µM, stronger effect = higher value].

Consider `O=C(CSc1nc2ccccc2c(=O)n1-c1ccc(Cl)cc1)Nc1ccc2c(c1)CCC2`, for which the max CPE inhibition was 45.5% [measured here: maximum CPE inhibition observed, at 20 µM, stronger effect = higher value].

`O=C(CSc1nc2ccccc2c(=O)n1-c1ccccc1F)Nc1ccc2c(c1)CCC2`: the max CPE inhibition is 71.6% [measured here: maximum CPE inhibition observed, at 20 µM, stronger effect = higher value].

In the case of `CC1CCCN(CCCNC(=O)c2cc3c(s2)-c2ccccc2OC3)C1` (stereo unspecified), the max CPE inhibition is 71.4% [measured here: maximum CPE inhibition observed, at 10 µM, stronger effect = higher value].

As for `O=[N+]([O-])c1ccc2c(c1)C(O)N1CCCC1=N2` (stereo unspecified), the max CPE inhibition worked out at 1.83% and the call was inactive.

On to `CCN(CC)CCCNC(=S)N1CCN(c2nc(-c3ccc(F)cc3)cs2)CC1`, for which the max CPE inhibition was 29.4% [measured here: maximum CPE inhibition observed, at 20 µM, stronger effect = higher value] and the call was inactive.

Take `COc1ccc(-c2csc(N(Cc3ccccc3)C(=O)c3ccccc3Cl)n2)cc1`: the max CPE inhibition was 2.87% and the outcome was inactive.

With `Cc1cccc2c1-c1sc(C(=O)NCCCN3CCCC(C)C3)cc1CO2` (stereo unspecified), the max CPE inhibition is 12.1% [measured here: maximum CPE inhibition observed, at 10 µM, stronger effect = higher value] and the compound was called inactive.

On to `CC1CCCC(C)N1CCCNC(=O)c1cc2c(s1)-c1ccccc1OC2` (stereo unspecified), for which the max CPE inhibition is 77% [measured here: maximum CPE inhibition observed, at 10 µM, stronger effect = higher value].

With `CCN(CC)CCCNC(=S)N1CCN(c2nc(-c3ccccc3)cs2)CC1`, the max CPE inhibition is 76% [measured here: maximum CPE inhibition observed, at 20 µM, stronger effect = higher value].

Turning to `COc1ccc(-c2csc(NC(=O)c3ccc(Cl)cc3)n2)cc1`, the max CPE inhibition came out at 6.01% and the result was inactive.

On to `CN(C)CCCNC(=S)N1CCN(c2nc(-c3ccccc3)cs2)CC1`, for which the max CPE inhibition is 55.7% [measured here: maximum CPE inhibition observed, at 20 µM, stronger effect = higher value].

As for `CC1CC(C)CN(CCCNC(=O)c2cc3c(s2)-c2ccccc2OC3)C1` (stereo unspecified), the max CPE inhibition is 41.1% [measured here: maximum CPE inhibition observed, at 20 µM, stronger effect = higher value].

The compound `O=C(CSc1nc2ccccc2c(=O)n1-c1ccc(Cl)c(Cl)c1)Nc1ccc2c(c1)CCC2` gave a max CPE inhibition of 63.1%.

With `O=C(CSc1nc2ccccc2c(=O)n1-c1ccc(F)cc1F)Nc1ccc(N2CCOCC2)cc1`, the max CPE inhibition is 58% [measured here: maximum CPE inhibition observed, at 80 µM, stronger effect = higher value].

Take `COc1cccc(NC(=O)CSc2nc3ccccc3c(=O)n2-c2ccc(F)cc2)c1`: the max CPE inhibition was 1.33% and the result was inactive.

Take `CC1CC(C)CN(C(=O)CSc2nc3ccccc3c(=O)n2-c2ccc(F)cc2)C1` (stereo unspecified): the max CPE inhibition is 2.88% and the outcome was inactive.

In the case of `COc1ccc(NC(=O)CSc2nc3ccccc3c(=O)n2-c2ccc(F)cc2)cc1`, the max CPE inhibition was found to be 2.96% and the compound was classed as inactive.

As for `Cc1cccc2c1-c1sc(C(=O)NCCCN3CCC(C)CC3)cc1CO2`, the max CPE inhibition is 30.6% [measured here: maximum CPE inhibition observed, at 10 µM, stronger effect = higher value].

As to `COc1ccccc1NC(=O)CSc1nc2ccccc2c(=O)n1-c1ccc(F)cc1`, the max CPE inhibition was 0.86% [measured here: maximum CPE inhibition observed, at 20 µM, stronger effect = higher value] and the compound was classed as inactive.

Take `O=C(CSc1nc2ccccc2c(=O)n1-c1ccc(F)c(Cl)c1)Nc1ccc2c(c1)CCC2`: the max CPE inhibition was 65.7% [measured here: maximum CPE inhibition observed, at 20 µM, stronger effect = higher value].

In turn, `O=C(CSc1nc2ccccc2c(=O)n1-c1ccccc1)Nc1ccc2c(c1)CCC2` had a max CPE inhibition of 72%.

On to `CCOC(=O)C1(Cc2ccccc2C(F)(F)F)CCN(C2CCN(C(C)C)CC2)CC1`, for which the max CPE inhibition is 59.8%.

Consider `COc1ccc(-c2csc(NC(=O)c3ccccc3F)n2)cc1`, for which the max CPE inhibition is 1.03% and the call was inactive.

As for `CC1CCN(CCCNC(=O)c2cc3c(s2)-c2ccccc2OC3)CC1`, the max CPE inhibition was 73.1% [measured here: maximum CPE inhibition observed, at 20 µM, stronger effect = higher value].

For the compound `CCCN1CCN(CCCNC(=O)c2cc3c(s2)-c2c(C)cccc2OC3)CC1`, the max CPE inhibition is 42.7% [measured here: maximum CPE inhibition observed, at 10 µM, stronger effect = higher value].

The compound `O=C(CSc1nc2ccccc2c(=O)n1-c1ccc(F)cc1)Nc1ccc2c(c1)CCC2` displayed a max CPE inhibition of 65.2%.

For the compound `O=C(CSc1nc2ccccc2c(=O)n1-c1ccc(F)cc1F)Nc1ccc2c(c1)CCC2`, the max CPE inhibition was 64.8% [measured here: maximum CPE inhibition observed, at 80 µM, stronger effect = higher value].

`COc1ccc(-c2csc(N(CCCN(C)C)C(=O)c3ccccc3Cl)n2)cc1` gave a max CPE inhibition of 69.5%.

Turning to `COc1ccc(-c2csc(N(C(=O)c3ccccc3Cl)C(C)C)n2)cc1`, the max CPE inhibition was determined as 1.92% and the outcome was inactive.

Take `Cc1ccc2nc3n(c(=O)c2c1)CCC3`: the max CPE inhibition is 2.12% and the compound was classed as inactive.

With `O=C(Nc1nc(-c2ccc(Cl)cc2)cs1)c1ccc(I)cc1`, the max CPE inhibition stood at 0.78% and the result was inactive.

Regarding `Nc1ccc2nc3n(c(=O)c2c1)CCC3`, the max CPE inhibition turned out to be 1.56% and the outcome was inactive.

As to `O=c1c2cc(I)ccc2nc2n1CCC2`, the max CPE inhibition turned out to be 0.68% and the outcome was inactive.

Regarding `Cc1cccc2nc3n(c(=O)c12)CCC3`, the max CPE inhibition came out at 1.92% and the compound was called inactive.

As to `COc1ccc(-c2csc(N(C)C(=O)c3ccccc3Cl)n2)cc1`, the max CPE inhibition was 1.16% [measured here: maximum CPE inhibition observed, at 5 µM, stronger effect = higher value] and the outcome was inactive.

Take `Oc1ccccc1C(Nc1nccs1)c1ccc2cccnc2c1O` (stereo unspecified): the max CPE inhibition is 8.25% [measured here: maximum CPE inhibition observed, at 5 µM, stronger effect = higher value] and the outcome was inactive.

As to `O=C(CSc1nc2ccccc2c(=O)n1-c1ccc(F)cc1)Nc1ccc2c(c1)OCCO2`, the max CPE inhibition was 2.5% and the call was inactive.

Take `CCOC(=O)C1(Cc2ccccc2C(F)(F)F)CCN(C2CCN(C(C)=O)CC2)CC1`: the max CPE inhibition is 1.58% [measured here: maximum CPE inhibition observed, at 20 µM, stronger effect = higher value] and the compound was classed as inactive.

As to `COc1ccc(-c2csc(NC(=O)c3ccccc3Cl)n2)cc1`, the max CPE inhibition came to 1.74% and the result was inactive.

As for `O=C(Nc1nc(-c2ccc(Cl)cc2)cs1)c1ccc(Cl)cc1`, the max CPE inhibition was determined as 0.79% and the compound was called inactive.

Regarding `O=C(Nc1nc(-c2ccc(Cl)cc2)cs1)c1ccccc1Cl`, the max CPE inhibition came out at 0.4% and the outcome was inactive.

On to `O=c1c2c(F)cccc2nc2n1CCC2`, for which the max CPE inhibition was found to be 1.51% and the result was inactive.

As for `COc1ccc(-c2csc(NC(=O)c3cccc(Cl)c3)n2)cc1`, the max CPE inhibition turned out to be 1.98% and the outcome was inactive.

On to `c1ccc2c(c1)CN1CCCC1=N2`, for which the max CPE inhibition is 2.6% [measured here: maximum CPE inhibition observed, at 80 µM, stronger effect = higher value] and the compound was called inactive.

Turning to `O=c1c2cc(Cl)cc(Cl)c2nc2n1CCC2`, the max CPE inhibition is 1.72% and the outcome was inactive.

As to `O=C(Nc1nc(-c2ccc(Cl)cc2)cs1)c1cccc(Cl)c1`, the max CPE inhibition was found to be 0.85% and the result was inactive.

With `O=c1c2cc([N+](=O)[O-])ccc2nc2n1CCC2`, the max CPE inhibition is 0.23% [measured here: maximum CPE inhibition observed, at 1.25 µM, stronger effect = higher value] and the compound was classed as inactive.

On to `O=C(Nc1nc(-c2ccccc2)cs1)c1ccccc1Cl`, for which the max CPE inhibition is 0.47% [measured here: maximum CPE inhibition observed, at 0.16 µM, stronger effect = higher value] and the call was inactive.

As to `CCCCN(C(=O)c1ccccc1Cl)c1nc(-c2ccc(OC)cc2)cs1`, the max CPE inhibition turned out to be 1.9% and the outcome was inactive.

On to `COc1ccc(-c2csc(N(CCCBr)C(=O)c3ccccc3Cl)n2)cc1`, for which the max CPE inhibition is 1.23% and the compound was classed as inactive.

Turning to `CCCN(C(=O)c1ccccc1Cl)c1nc(-c2ccc(OC)cc2)cs1`, the max CPE inhibition was found to be 0.77% and the outcome was inactive.

Take `O=c1c2cc(Br)ccc2nc2n1CC/C2=C/c1ccccc1`: the max CPE inhibition is 1.37% and the compound was classed as inactive.

Take `COc1ccc(-c2csc(N(CCCN(C)C)C(=O)c3ccccc3F)n2)cc1`: the max CPE inhibition is 3.61% [measured here: maximum CPE inhibition observed, at 80 µM, stronger effect = higher value] and the compound was called inactive.

`COc1cccc(C(NC(=O)c2ccccc2)c2ccc3cccnc3c2O)c1` (stereo unspecified): the max CPE inhibition is 5.83% [measured here: maximum CPE inhibition observed, at 5 µM, stronger effect = higher value] and the outcome was inactive.

Regarding `CC1(O)c2cc(Br)ccc2N=C2CCCN21` (stereo unspecified), the max CPE inhibition is 1.3% [measured here: maximum CPE inhibition observed, at 0.16 µM, stronger effect = higher value] and the result was inactive.
